# Assay results reported in ChEMBL document CHEMBL1961873, “Compounds: GSK PKIS; Assays: Nanosyn kinase panel” (2012).
# Key:
# [1] = target: T1, Tyrosine-protein kinase receptor TYRO3 (Homo sapiens) (UniProt Q06418); conditions: at 1 µM
# T1 sequence (whole entry): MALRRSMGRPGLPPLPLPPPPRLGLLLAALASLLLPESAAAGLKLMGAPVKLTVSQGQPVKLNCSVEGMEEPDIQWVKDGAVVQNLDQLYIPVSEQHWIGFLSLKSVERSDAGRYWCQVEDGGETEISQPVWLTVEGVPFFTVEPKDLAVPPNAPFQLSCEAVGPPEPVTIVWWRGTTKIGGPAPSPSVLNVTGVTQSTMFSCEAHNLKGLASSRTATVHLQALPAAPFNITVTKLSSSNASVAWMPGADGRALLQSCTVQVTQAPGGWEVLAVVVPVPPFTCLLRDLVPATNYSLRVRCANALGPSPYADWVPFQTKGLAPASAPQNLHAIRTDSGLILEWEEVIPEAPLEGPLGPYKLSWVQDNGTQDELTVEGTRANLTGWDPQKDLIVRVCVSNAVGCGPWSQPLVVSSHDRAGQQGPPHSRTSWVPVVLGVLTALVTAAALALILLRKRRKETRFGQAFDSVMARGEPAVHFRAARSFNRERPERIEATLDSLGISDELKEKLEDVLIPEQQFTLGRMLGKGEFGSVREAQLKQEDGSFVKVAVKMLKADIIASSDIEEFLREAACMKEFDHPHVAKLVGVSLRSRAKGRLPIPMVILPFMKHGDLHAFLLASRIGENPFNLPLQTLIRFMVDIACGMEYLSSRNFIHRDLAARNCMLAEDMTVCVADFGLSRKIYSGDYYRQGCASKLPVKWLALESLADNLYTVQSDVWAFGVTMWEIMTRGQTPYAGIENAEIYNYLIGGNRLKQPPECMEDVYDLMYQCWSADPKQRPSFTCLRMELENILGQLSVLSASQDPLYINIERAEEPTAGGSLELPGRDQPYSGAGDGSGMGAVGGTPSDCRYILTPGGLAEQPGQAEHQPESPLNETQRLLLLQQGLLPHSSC
# [2] = target: Tyrosine-protein kinase Yes (Homo sapiens) (UniProt P07947); conditions: at 0.1 µM
# Sequence of Tyrosine-protein kinase Yes (Homo sapiens) (P07947 2-543 limits assumed): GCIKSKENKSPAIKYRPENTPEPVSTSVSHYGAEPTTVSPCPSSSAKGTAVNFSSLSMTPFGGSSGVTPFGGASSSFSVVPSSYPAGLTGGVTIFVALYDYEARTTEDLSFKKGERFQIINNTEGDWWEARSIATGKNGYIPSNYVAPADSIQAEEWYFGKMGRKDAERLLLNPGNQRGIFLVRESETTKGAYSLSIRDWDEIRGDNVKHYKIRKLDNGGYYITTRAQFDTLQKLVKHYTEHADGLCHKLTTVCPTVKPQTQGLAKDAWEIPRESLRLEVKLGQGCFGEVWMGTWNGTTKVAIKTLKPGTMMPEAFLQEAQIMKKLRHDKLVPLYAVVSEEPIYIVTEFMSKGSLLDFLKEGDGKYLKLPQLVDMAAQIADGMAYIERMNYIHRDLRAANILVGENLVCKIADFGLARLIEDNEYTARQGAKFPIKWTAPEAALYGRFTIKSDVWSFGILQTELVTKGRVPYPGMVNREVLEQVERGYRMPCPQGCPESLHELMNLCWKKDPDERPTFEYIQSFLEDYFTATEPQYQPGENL
# [3] = target: Tyrosine-protein kinase Yes (Homo sapiens) (UniProt P07947); conditions: at 1 µM
# [4] = target: T2, Tyrosine-protein kinase ZAP-70 (Homo sapiens) (UniProt P43403); conditions: at 0.1 µM
# T2 sequence (whole entry): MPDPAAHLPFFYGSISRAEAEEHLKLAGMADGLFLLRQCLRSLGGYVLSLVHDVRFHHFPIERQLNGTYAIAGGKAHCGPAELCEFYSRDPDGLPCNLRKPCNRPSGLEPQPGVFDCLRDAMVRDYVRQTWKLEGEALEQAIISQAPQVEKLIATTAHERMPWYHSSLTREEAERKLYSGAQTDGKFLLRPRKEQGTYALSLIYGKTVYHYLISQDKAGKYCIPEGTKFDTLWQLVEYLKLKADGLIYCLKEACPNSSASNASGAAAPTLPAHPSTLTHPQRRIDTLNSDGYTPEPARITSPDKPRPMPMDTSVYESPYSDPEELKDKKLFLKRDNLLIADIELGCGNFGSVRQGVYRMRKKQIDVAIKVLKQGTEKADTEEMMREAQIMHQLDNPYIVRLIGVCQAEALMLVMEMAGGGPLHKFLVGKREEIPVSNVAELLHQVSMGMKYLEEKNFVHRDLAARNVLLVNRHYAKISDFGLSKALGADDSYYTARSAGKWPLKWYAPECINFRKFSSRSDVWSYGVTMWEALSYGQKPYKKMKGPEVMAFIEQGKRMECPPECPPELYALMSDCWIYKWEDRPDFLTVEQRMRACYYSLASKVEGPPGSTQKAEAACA
# [5] = target: T2, Tyrosine-protein kinase ZAP-70 (Homo sapiens); conditions: at 1 µM
# [6] = target: Serine/threonine-protein kinase B-raf (Homo sapiens) (UniProt P15056); conditions: at 0.1 µM
# Sequence of Serine/threonine-protein kinase B-raf (Homo sapiens) (P15056 whole entry): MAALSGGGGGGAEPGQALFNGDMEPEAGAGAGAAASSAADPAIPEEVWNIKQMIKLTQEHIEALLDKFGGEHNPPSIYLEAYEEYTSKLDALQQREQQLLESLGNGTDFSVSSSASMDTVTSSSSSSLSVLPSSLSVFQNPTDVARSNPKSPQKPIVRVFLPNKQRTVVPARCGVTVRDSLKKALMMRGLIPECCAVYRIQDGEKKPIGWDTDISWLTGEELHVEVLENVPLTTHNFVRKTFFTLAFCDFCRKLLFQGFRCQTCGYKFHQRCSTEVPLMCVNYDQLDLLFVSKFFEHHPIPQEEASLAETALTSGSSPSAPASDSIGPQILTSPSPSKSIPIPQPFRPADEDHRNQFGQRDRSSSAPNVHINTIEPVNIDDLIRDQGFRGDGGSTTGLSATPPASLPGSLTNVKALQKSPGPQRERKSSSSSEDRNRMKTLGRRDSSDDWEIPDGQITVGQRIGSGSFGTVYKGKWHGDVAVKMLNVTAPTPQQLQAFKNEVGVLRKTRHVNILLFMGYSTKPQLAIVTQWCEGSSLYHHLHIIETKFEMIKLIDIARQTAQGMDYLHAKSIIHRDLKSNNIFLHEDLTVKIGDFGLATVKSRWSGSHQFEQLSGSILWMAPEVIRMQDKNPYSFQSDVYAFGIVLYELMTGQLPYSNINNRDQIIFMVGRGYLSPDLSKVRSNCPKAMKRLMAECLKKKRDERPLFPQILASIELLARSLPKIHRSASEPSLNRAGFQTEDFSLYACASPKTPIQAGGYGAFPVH
# [7] = target: Serine/threonine-protein kinase B-raf (Homo sapiens) (UniProt P15056); conditions: at 1 µM
# [8] = tested on: Serine/threonine-protein kinase B-raf (Homo sapiens), P15056 [V600E]; conditions: at 0.1 µM
# Sequence of Serine/threonine-protein kinase B-raf (Homo sapiens), P15056 [V600E] (P15056 whole entry V600E): as the sequence (P15056 whole entry) above, with V600E counted along it
# [9] = tested on: Serine/threonine-protein kinase B-raf (Homo sapiens), P15056 [V600E]; conditions: at 1 µM
# [10] = target: RAF proto-oncogene serine/threonine-protein kinase (Homo sapiens) (UniProt P04049); conditions: at 0.1 µM
# Sequence of RAF proto-oncogene serine/threonine-protein kinase (Homo sapiens) (P04049 whole entry): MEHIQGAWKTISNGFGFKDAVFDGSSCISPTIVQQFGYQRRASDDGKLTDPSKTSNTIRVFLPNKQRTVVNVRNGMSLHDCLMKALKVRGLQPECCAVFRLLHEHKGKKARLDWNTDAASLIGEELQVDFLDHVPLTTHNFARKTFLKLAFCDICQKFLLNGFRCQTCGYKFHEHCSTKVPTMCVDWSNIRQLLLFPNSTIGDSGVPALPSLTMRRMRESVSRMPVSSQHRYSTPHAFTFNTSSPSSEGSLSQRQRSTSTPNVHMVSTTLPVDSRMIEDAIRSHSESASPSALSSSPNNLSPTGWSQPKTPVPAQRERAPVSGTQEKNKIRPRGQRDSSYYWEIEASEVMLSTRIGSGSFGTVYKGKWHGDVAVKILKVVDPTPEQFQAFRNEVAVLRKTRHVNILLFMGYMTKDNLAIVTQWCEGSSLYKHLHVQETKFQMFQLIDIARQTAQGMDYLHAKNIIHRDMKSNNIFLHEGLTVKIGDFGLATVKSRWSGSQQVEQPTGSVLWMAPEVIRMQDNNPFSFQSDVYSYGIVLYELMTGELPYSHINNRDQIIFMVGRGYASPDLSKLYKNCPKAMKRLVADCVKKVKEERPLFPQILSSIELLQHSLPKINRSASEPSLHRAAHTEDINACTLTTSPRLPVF
# [11] = target: RAF proto-oncogene serine/threonine-protein kinase (Homo sapiens) (UniProt P04049); conditions: at 1 µM
# [12] = target: T3, Interleukin-1 receptor-associated kinase 4 (Homo sapiens) (UniProt Q9NWZ3); conditions: at 0.1 µM
# T3 sequence (whole entry): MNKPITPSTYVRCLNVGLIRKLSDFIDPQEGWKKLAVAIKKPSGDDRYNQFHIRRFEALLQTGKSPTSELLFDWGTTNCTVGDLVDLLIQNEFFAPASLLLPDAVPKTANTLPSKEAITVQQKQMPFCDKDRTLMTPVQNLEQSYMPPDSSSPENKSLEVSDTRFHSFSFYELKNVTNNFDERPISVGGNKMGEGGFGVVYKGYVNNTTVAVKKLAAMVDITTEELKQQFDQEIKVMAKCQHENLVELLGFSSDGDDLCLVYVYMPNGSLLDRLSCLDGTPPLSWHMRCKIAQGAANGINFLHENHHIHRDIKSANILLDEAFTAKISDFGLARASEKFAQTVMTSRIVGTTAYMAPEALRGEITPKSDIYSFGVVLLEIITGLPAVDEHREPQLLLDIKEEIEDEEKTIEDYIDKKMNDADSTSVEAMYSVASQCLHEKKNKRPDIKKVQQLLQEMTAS
# [13] = target: T3, Interleukin-1 receptor-associated kinase 4 (Homo sapiens); conditions: at 1 µM
# [14] = target: Leucine-rich repeat serine/threonine-protein kinase 2 (Homo sapiens) (UniProt Q5S007); conditions: at 0.1 µM
# Sequence of Leucine-rich repeat serine/threonine-protein kinase 2 (Homo sapiens) (Q5S007 whole entry): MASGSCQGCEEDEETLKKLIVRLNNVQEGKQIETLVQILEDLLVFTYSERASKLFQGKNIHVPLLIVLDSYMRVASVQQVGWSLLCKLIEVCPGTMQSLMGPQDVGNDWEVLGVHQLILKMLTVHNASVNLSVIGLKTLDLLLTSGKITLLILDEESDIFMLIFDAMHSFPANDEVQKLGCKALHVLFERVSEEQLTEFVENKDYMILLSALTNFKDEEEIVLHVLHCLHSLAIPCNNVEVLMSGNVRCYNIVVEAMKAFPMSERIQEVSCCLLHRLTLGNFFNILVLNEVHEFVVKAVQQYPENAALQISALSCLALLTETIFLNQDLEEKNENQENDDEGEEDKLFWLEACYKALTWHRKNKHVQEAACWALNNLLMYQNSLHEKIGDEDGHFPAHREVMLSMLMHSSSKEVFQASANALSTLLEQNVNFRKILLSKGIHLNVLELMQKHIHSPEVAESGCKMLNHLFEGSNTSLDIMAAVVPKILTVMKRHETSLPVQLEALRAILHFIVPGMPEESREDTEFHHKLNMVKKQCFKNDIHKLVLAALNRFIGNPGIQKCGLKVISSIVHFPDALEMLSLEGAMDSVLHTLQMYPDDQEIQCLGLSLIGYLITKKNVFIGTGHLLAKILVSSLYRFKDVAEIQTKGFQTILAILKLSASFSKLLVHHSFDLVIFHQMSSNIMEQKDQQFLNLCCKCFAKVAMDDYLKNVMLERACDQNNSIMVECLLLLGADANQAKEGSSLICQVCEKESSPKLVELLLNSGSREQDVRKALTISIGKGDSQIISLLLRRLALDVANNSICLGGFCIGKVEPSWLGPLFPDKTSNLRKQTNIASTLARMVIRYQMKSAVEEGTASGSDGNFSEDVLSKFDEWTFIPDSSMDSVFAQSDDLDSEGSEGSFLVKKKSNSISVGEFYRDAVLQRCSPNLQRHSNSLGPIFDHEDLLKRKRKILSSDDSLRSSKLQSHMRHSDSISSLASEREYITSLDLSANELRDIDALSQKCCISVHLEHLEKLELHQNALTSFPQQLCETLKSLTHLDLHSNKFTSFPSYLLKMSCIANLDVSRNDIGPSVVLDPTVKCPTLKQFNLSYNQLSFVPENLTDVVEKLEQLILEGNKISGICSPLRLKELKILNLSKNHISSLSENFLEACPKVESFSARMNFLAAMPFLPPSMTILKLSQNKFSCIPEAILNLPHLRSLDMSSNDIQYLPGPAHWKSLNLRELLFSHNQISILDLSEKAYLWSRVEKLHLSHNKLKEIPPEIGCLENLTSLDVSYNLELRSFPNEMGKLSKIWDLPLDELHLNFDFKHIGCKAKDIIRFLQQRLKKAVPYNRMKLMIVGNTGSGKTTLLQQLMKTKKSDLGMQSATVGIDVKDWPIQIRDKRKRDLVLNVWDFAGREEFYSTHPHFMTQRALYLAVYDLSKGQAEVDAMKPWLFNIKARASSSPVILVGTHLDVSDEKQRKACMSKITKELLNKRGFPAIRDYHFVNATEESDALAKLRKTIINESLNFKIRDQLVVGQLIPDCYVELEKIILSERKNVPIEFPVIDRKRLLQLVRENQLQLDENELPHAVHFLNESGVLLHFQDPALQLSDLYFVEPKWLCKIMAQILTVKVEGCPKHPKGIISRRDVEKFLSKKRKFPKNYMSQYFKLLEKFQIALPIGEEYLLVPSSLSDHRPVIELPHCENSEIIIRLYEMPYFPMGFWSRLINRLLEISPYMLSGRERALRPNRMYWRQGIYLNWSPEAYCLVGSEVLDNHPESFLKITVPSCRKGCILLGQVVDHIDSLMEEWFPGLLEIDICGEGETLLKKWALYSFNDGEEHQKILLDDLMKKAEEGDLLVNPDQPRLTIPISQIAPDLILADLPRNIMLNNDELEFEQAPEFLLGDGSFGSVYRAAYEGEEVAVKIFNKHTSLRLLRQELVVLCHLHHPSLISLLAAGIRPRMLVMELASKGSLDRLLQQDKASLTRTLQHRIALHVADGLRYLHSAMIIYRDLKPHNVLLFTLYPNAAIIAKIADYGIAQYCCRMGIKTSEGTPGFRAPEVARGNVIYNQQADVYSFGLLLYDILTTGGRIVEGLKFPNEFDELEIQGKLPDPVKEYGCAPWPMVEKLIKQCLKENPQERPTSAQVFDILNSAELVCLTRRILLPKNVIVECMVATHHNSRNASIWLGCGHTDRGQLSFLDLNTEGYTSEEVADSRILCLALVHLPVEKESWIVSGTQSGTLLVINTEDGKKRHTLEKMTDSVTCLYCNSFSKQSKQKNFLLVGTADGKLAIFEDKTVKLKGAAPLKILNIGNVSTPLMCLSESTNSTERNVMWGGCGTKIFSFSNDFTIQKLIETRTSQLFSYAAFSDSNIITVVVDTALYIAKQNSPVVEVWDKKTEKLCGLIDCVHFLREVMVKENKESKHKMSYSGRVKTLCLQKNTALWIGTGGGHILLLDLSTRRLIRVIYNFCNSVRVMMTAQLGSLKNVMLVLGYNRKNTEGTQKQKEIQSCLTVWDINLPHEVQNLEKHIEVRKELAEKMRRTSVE
# [15] = target: Leucine-rich repeat serine/threonine-protein kinase 2 (Homo sapiens) (UniProt Q5S007); conditions: at 1 µM
# [16] = tested on: Leucine-rich repeat serine/threonine-protein kinase 2 (Homo sapiens), Q5S007 [G2019S]; conditions: at 0.1 µM
# Sequence of Leucine-rich repeat serine/threonine-protein kinase 2 (Homo sapiens), Q5S007 [G2019S] (Q5S007 whole entry G2019S): as the sequence (Q5S007 whole entry) above, with G2019S counted along it
# [17] = tested on: Leucine-rich repeat serine/threonine-protein kinase 2 (Homo sapiens), Q5S007 [G2019S]; conditions: at 1 µM
SMILES,inhibition [1] [%],inhibition [2] [%],inhibition [3] [%],inhibition [4] [%],inhibition [5] [%],inhibition [6] [%],inhibition [7] [%],inhibition [8] [%],inhibition [9] [%],inhibition [10] [%],inhibition [11] [%],inhibition [12] [%],inhibition [13] [%],inhibition [14] [%],inhibition [15] [%],inhibition [16] [%],inhibition [17] [%]
c1ccc(-c2nc3n(c2-c2ccc4c(c2)OCO4)CCC3)nc1,1.8,1.3,3.94,4.17,1.94,2.61,2.48,2.01,3.56,-0.19,-1.34,0.9,0.56,1.19,3.89,2.25,3.64
CN1CCC(n2cnc(-c3ccc(F)cc3)c2-c2ccnc(N)n2)CC1,7.48,2.09,13.4,1.2,2.81,1.83,5.24,1.74,5.35,-0.57,-4.14,3.88,0.94,0.66,1.74,1.6,9.24
COc1cccc(-c2c[nH]c3c(N/N=C/c4ccncc4)ncnc23)c1,38,19.6,65.2,1.26,1.55,3.1,11,3.98,11.2,2.82,–,-2.59,5.06,4.34,14,5.22,25.9
CCn1cc(-c2ccnc3[nH]ccc23)c(-c2cccc(NC(=O)Nc3ccc(OCc4ccccc4)cc3)c2)n1,1.53,1.1,24.8,-0.61,2.51,–,–,–,–,4.65,-2.76,-0.99,-0.44,2.13,3.32,3.73,4
